From PubChem BioAssay (Tox21)
Records with an inconclusive call do not appear. Where a call stands in place of a potency, no number is given. Active and inactive are the calls of the source. Calls come from the whole dose curve.

experiment: p53 small molecule agonists, cell-based qHTS assay: qHTS cell viability counter screen (AID 1963581); conditions: p53RE-bla HCT-116 viability, ATP luminescence, 16 h; series mostly up to 66 µM; note: nearly all actives have a fitted effect of over 45% in size
From the text: National Center for Advancing Translational Sciences [NCATS]
Division of Preclinical Innovation [DPI]
U.S. Environmental Protection Agency [EPA]
National Institutes of Environmental Health Sciences [NIEHS]
National Toxicology Program [NTP]
U.S. Food and Drug Administration [FDA]
p53, a tumor suppressor protein, is activated following cellular insult, including DNA damage and other cellular stresses. The activation of p53 regulates cell fate by inducing DNA repair, cell cycle arrest, apoptosis, or cellular senescence. The activation of p53, therefore, is a good indicator of DNA damage and other cellular stresses. The CellSensor p53RE-bla HCT-116 cell line (Invitrogen) contains a stably integrated beta-lactamase reporter gene under control of the p53 response elements. The activation of the reporter gene under culture conditions can be detected by fluorescence intensity. This cell line was used to screen the Tox21 compound library in a 1536-well plate format and to identify agonists that activate the p53 signaling pathway. The cytotoxicity of the Tox21 compound library against the p53 RE-bla HCT-116 cell line was tested in parallel by measuring the intra cellular ATP content in the same wells.
Tox21 Assay Protocol Summary:
The p53RE-bla cells were dispensed at 4,000 cells/5 ul/well in 1536-well black wall/clear bottom plates using a Multidrop dispenser. After the assay plates were incubated at a 37 C/5% CO2 incubator for 5 hours, 23 nL of compounds dissolved in DMSO, positive controls or DMSO only was transferred to the assay plate by a pin tool. The plates were incubated at 37 C for 16 hours. After 1 uL of LiveBLAzerTM B/G FRET substrate was added using a Flying Reagent Dispenser, the plates were incubated at room temperature for 2 hours, and fluorescence intensity was measured by an Envision plate reader. For cell viability readout that measures cytotoxicity, 4 ul/well of CellTiter-Glo reagent was added into the assay plates using a Flying Reagent Dispenser. After 30 min incubation at room temperature, the luminescence intensity in the plates was measured using a ViewLux plate reader.
Potency is the fitted concentration of half-maximal effect.

SMILES | Potency
COc1cc(C[C@@H](C)N)c(OC)cc1Br | inactive
O=C(Nc1ccccc1)N(Cc1ccc(Cl)cc1)C1CCCC1 | inactive
CCSCc1ccccc1OC(=O)NC | inactive
COc1cc(CCN)cc(OC)c1OC | inactive
C[C@H](N)[C@H](O)c1ccc(O)c(O)c1 | inactive
CCC1(C2=NCCN2)Cc2ccccc2O1 (stereo not given) | inactive
C=CC(=O)OCC(COC(=O)C=C)(COC(=O)C=C)COC(=O)C=C | 10.2 µM (active)
O=C(Cl)c1ccccc1F | inactive
CC(=O)[O-].CC(=O)[O-].O.O.O.[Pb+2] | inactive
O=C(O)c1ccccc1C(=O)Nc1cccc2ccccc12 | inactive
Cc1cc(C(C)(C)c2ccc(O)c(C)c2)ccc1O | inactive
C/C(=C\c1ccccc1)[N+](=O)[O-] | inactive
O=C(NC(O)C(Cl)(Cl)Cl)NC(O)C(Cl)(Cl)Cl (stereo not given) | inactive
CCc1cc(OC)c(C[C@H](C)N)cc1OC | inactive
CCCC[N+]1(C)[C@@H]2CC(OC(=O)[C@H](CO)c3ccccc3)C[C@H]1[C@@H]1O[C@@H]12 (stereo not given in full) | inactive
N#CC(C#N)=C(C#N)C#N | inactive
Cc1cc(C)c(C(=O)P(=O)(C(=O)c2c(C)cc(C)cc2C)c2ccccc2)c(C)c1 | inactive
CCOC(=O)NC(C)(C)Cc1ccc(Cl)cc1 | inactive
Nc1c(Cl)c(F)nc(OCC(=O)O)c1Cl | inactive
O=NN1CCNCC1 | inactive

SMILES | Potency
Oc1ccccc1Br | inactive
COc1cc(CC(C)N)cc(OC)c1OC (stereo not given) | inactive
CCC[CH2][Sn]([CH2]CCC)([CH2]CCC)[O][Sn]([CH2]CCC)([CH2]CCC)[CH2]CCC | 0.893 µM (active)
CCC1(c2cnc[nH]2)Cc2ccccc2C1 | inactive
Clc1ccc(C(Cl)(Cl)Cl)cc1Cl | inactive
N#CC(CCc1ccc(Cl)cc1)(Cn1cncn1)c1ccccc1 (stereo not given) | inactive
Fc1ccc(C2(Cn3cncn3)OC2c2ccccc2Cl)cc1 (stereo not given) | inactive
C[N+](C)(C)CCOC(=O)C(O)(c1ccccc1)c1ccccc1 | inactive
c1coc(-c2nc3ccccc3[nH]2)c1 | inactive
O=c1[nH]oc2c1CCNC2 | inactive
COc1ccc(Cc2nccc3cc(OC)c(OC)cc23)cc1OC | inactive
CC1=NNC(=O)N(/N=C/c2cccnc2)C1 | inactive
O=C(OC1CCCCC1)c1ccccc1C(=O)OC1CCCCC1 | inactive
CCCCN(CCCC)C(=S)[S-].CCCCN(CCCC)C(=S)[S-].[Ni+2] | inactive
NC(=O)c1ccc(N)nc1 | 5.76 µM (active)
CC(C)[C@@H](Nc1ccc(C(F)(F)F)cc1Cl)C(=O)OC(C#N)c1cccc(Oc2ccccc2)c1 (stereo not given in full) | inactive
CCCC[N+](=O)[O-] | inactive
CCOP(=S)(OCC)Oc1cc(C)nc(N(CC)CC)n1 | inactive
O=[N+]([O-])c1c(Cl)c(Cl)cc(Cl)c1Cl | inactive
CCC(C)c1cc([N+](=O)[O-])cc([N+](=O)[O-])c1OC(=O)C=C(C)C (stereo not given) | inactive
